Holding throughout (assay): DAPPL (digital affinity profiling via proximity ligation, sequencing); 10 mM Tris-HCl pH 7.5, 50 mM NaCl, 1 mM DTT, 4% glycerol, room temperature, 30 min; GST-TFs on glutathione beads, 16-mer random dsDNA library, 0.1% formaldehyde crosslink after washing; high values mean tight binding
For one test, the target named is T1, FLI1 (Homo sapiens, UniProt Q01543 1-452).
T1 sequence: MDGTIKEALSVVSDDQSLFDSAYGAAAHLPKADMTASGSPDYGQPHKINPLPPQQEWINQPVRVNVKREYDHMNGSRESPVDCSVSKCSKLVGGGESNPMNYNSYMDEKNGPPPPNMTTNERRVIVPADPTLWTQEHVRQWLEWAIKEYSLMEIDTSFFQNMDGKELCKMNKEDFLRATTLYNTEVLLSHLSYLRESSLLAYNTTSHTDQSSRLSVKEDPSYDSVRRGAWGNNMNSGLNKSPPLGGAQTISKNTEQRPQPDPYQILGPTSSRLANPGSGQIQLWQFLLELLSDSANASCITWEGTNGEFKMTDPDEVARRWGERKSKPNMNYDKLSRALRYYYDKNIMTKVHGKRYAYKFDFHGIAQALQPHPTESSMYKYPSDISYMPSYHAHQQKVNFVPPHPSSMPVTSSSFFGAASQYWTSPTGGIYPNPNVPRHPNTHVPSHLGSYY
The conditions noted are these: protein: recombinant; tags: N-terminal GST; dsDNA, one strand shown. In a few lines: (§1)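 Binding signal is each hexamer's read frequency for a factor divided by its frequency in the tag-only sample. The factors were GST-fused human transcription factors from yeast, captured on glutathione beads, DNA-barcoded and pooled with that sample. Pools were incubated with 200 nmole of a random double-stranded 16-mer DNA library in Tris/NaCl/DTT/glycerol buffer at room temperature for 30 min, then washed, crosslinked with 0.1% formaldehyde, proximity-ligated with BsaI/T4 ligase (1 h, 37 °C), PCR-amplified and sequenced on an Illumina NextSeq500.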

The target in another test is T2, ELK1 (Homo sapiens, UniProt P19419 1-428).
T2 sequence: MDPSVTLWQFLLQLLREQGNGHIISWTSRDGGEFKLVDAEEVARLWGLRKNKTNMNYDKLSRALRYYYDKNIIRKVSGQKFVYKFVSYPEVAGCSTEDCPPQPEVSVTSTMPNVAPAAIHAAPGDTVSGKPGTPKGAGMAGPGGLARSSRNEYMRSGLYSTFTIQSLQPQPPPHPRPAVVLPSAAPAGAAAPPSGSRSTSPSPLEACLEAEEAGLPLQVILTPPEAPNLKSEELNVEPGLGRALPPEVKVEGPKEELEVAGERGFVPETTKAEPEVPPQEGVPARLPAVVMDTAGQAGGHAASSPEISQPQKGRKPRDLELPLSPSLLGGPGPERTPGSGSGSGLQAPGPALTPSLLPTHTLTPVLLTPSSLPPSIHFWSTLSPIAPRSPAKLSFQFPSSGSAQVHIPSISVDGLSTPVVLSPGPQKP
The conditions noted are these: protein: recombinant; tags: N-terminal GST; dsDNA, one strand shown. The method in brief: as §1

The next test has as its target T3, GABPA (Homo sapiens, UniProt Q06546 1-454).
T3 sequence: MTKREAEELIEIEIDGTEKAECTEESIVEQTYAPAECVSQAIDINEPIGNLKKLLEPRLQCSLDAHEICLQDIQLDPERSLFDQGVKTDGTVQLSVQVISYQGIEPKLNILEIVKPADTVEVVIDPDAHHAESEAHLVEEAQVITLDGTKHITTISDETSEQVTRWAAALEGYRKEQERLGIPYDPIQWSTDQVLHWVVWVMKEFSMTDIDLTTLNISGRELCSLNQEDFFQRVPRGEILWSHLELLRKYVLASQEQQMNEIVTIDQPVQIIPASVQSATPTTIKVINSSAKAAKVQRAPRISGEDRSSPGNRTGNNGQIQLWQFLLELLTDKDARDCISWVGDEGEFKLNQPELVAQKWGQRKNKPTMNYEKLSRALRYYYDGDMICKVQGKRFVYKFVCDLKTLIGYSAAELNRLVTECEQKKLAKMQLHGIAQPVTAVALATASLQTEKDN
The conditions noted are these: protein: recombinant; tags: N-terminal GST; dsDNA, one strand shown. In a few lines: as §1

For a further test, the target named is T4, ERG (Homo sapiens, UniProt P11308 1-479).
T4 sequence: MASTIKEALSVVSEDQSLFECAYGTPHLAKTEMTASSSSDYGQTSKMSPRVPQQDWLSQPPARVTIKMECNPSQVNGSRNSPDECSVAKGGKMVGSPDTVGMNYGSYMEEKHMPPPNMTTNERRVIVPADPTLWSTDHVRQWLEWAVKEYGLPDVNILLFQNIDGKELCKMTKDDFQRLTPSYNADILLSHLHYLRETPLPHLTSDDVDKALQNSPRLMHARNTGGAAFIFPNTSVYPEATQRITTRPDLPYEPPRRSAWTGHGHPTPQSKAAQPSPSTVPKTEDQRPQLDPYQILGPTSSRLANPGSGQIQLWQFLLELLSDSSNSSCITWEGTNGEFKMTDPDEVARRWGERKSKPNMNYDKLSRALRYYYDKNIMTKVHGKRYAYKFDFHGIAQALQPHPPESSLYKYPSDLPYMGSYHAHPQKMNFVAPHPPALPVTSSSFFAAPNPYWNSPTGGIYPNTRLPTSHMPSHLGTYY
The conditions noted are these: protein: recombinant; tags: N-terminal GST; dsDNA, one strand shown. In a few lines: as §1

The next test addresses ELF1 (Homo sapiens, UniProt P32519 1-619). The conditions noted are these: protein: recombinant; tags: N-terminal GST; dsDNA, one strand shown. The method in brief:
as §1

In another test the target is T5, EHF (Homo sapiens, UniProt Q9NZC4 1-300).
T5 sequence: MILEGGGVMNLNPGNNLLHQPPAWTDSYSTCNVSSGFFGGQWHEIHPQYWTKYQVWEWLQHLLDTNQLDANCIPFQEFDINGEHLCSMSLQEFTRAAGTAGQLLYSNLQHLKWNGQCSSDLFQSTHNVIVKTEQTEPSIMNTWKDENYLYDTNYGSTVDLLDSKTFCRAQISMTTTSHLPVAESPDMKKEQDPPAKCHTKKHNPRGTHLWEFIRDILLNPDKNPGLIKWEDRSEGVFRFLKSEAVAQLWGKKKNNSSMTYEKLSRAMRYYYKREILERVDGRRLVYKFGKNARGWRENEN
The conditions noted are these: protein: recombinant; tags: N-terminal GST; dsDNA, one strand shown. The method in brief:
as §1

Another test has as its target SPI1 (Homo sapiens, UniProt P17947 1-270). The conditions noted are these: protein: recombinant; tags: N-terminal GST; dsDNA, one strand shown. In a few lines:
as §1

In another test the target is SPIB (Homo sapiens, UniProt Q01892 1-262). The conditions noted are these: protein: recombinant; tags: N-terminal GST; dsDNA, one strand shown. In a few lines: as §1
Chain of SPIB (Q01892 whole entry): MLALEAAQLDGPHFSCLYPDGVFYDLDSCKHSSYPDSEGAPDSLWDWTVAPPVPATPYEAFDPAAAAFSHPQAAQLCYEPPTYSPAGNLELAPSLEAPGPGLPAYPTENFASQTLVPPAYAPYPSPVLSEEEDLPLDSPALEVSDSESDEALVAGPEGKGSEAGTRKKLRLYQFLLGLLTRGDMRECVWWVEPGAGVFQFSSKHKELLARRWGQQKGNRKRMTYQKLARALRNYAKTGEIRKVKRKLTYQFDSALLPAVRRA
The next test addresses T6, ELK3 (Homo sapiens, UniProt P41970 1-407).
T6 sequence: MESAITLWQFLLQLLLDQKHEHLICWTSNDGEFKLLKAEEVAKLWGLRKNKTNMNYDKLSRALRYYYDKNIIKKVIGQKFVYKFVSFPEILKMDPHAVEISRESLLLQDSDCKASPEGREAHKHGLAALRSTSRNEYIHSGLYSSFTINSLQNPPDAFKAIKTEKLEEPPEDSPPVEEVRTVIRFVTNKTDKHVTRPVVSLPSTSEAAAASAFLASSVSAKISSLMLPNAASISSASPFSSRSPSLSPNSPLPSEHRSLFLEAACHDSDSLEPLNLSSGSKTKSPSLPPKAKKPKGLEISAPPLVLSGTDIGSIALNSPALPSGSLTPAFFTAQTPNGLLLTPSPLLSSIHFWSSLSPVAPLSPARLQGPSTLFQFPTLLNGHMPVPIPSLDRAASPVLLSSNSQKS
The conditions noted are these: protein: recombinant; tags: N-terminal GST; dsDNA, one strand shown. In a few lines:
as §1

The next test concerns the target T7, FEV (Homo sapiens, UniProt Q99581 1-238).
T7 sequence: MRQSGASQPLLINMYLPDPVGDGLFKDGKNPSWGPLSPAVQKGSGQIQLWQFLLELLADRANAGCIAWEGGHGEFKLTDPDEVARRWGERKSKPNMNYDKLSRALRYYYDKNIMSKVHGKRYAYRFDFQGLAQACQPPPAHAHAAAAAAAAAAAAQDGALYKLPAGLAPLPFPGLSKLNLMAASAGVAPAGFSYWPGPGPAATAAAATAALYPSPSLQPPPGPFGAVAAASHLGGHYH
The conditions noted are these: protein: recombinant; tags: N-terminal GST; dsDNA, one strand shown. The method in brief:
as §1

For another test, the target named is ETV5 (Homo sapiens, UniProt P41161 1-510). The conditions noted are these: protein: recombinant; tags: N-terminal GST; dsDNA, one strand shown. The method in brief:
as §1

The next test addresses HSF1 (Homo sapiens, UniProt Q00613 1-529). The conditions noted are these: protein: recombinant; tags: N-terminal GST; chain copies: 3; dsDNA, one strand shown. The method in brief:
as §1

The target in another test is T8, SPIC (Homo sapiens, UniProt Q8N5J4 1-248).
T8 sequence: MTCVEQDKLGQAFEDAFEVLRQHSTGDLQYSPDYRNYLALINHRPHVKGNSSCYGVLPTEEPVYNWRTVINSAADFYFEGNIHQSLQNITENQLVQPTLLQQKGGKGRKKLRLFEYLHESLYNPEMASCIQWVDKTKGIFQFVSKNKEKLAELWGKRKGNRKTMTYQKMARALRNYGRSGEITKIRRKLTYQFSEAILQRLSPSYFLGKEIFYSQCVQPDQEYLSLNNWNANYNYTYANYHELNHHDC
The conditions noted are these: protein: recombinant; tags: N-terminal GST; dsDNA, one strand shown. The method in brief: as §1

The target in another test is ELF4 (Homo sapiens, UniProt Q99607 1-663). The conditions noted are these: protein: recombinant; tags: N-terminal GST; dsDNA, one strand shown. The method in brief: as §1
Chain of ELF4 (Q99607 whole entry): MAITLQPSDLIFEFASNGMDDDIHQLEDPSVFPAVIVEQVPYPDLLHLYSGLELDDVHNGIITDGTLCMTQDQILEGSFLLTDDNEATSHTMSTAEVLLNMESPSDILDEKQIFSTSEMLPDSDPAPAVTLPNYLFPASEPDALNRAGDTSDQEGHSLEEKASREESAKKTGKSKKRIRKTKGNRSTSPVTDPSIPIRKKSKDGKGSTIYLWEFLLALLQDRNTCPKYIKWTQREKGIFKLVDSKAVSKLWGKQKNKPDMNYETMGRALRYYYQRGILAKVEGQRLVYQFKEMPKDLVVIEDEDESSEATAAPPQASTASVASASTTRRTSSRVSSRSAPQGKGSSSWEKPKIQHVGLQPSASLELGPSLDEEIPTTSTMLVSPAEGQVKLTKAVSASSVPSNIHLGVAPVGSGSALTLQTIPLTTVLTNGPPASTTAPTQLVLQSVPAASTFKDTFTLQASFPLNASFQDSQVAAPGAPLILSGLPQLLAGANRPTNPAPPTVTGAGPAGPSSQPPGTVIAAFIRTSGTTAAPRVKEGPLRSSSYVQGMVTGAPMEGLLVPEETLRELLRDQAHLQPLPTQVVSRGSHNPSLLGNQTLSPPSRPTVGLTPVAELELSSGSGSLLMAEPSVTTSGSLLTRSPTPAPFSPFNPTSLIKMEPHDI
In the next test the target is T9, ELK4 (Homo sapiens, UniProt P28324-2 1-405).
T9 sequence: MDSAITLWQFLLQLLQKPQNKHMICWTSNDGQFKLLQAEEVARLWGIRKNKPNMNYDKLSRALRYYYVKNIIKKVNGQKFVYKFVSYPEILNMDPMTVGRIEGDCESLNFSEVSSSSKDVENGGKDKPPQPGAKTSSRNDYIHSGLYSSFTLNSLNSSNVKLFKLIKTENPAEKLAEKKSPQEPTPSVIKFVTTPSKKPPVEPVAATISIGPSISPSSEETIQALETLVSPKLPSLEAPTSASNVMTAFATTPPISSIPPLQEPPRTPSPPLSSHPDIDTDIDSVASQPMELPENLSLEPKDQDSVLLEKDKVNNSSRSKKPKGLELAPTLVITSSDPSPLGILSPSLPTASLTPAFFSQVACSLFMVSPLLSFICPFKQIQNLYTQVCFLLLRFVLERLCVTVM
The conditions noted are these: protein: recombinant; tags: N-terminal GST; dsDNA, one strand shown. The method in brief:
as §1

The target of a further test is T10, ETV2 (Homo sapiens, UniProt O00321 1-342).
T10 sequence: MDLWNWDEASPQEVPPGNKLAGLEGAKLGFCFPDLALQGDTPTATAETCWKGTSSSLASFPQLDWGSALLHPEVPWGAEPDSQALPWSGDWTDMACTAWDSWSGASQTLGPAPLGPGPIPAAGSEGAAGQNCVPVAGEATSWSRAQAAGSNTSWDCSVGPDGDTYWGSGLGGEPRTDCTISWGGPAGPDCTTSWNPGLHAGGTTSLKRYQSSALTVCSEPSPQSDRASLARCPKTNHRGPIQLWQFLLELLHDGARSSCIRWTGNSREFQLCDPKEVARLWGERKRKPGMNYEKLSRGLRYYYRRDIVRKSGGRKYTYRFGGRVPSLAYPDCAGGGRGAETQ
The conditions noted are these: protein: recombinant; tags: N-terminal GST; dsDNA, one strand shown. In a few lines:
as §1

The target of another test is T11, ELF3 (Homo sapiens, UniProt P78545 1-371).
T11 sequence: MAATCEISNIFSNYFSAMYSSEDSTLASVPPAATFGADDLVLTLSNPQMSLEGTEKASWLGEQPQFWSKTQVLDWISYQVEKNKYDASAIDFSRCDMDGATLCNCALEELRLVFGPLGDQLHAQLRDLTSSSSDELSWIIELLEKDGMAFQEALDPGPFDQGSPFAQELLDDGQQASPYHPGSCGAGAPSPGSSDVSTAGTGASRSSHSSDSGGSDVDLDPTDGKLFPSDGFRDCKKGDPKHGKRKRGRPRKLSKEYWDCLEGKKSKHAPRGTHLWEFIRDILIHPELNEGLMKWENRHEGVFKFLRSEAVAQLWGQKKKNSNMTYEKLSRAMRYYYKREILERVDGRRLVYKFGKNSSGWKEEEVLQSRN
The conditions noted are these: protein: recombinant; tags: N-terminal GST; dsDNA, one strand shown. The method in brief:
as §1

The target of another test is CRX (Homo sapiens, UniProt O43186 1-299). The conditions noted are these: protein: recombinant; tags: N-terminal GST; dsDNA, one strand shown. The method in brief:
as §1

For a further test, the target named is ETV1 (Homo sapiens, UniProt P50549 1-477). The conditions noted are these: protein: recombinant; tags: N-terminal GST; dsDNA, one strand shown. The method in brief:
as §1

Chain of ETV5 (P41161 whole entry): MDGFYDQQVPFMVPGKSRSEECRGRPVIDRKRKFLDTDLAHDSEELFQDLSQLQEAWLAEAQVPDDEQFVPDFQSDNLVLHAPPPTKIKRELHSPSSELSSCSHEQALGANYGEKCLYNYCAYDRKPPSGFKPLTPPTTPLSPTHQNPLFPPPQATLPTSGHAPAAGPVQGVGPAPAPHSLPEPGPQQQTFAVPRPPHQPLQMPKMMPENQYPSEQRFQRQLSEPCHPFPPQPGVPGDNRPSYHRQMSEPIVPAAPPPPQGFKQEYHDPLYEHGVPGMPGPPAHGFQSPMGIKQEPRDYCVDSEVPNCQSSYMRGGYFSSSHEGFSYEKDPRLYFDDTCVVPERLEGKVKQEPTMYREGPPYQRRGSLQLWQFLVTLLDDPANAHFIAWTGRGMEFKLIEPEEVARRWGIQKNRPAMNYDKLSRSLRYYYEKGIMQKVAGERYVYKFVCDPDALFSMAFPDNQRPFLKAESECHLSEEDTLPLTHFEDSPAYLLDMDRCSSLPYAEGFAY
Chain of ELF1 (P32519 whole entry): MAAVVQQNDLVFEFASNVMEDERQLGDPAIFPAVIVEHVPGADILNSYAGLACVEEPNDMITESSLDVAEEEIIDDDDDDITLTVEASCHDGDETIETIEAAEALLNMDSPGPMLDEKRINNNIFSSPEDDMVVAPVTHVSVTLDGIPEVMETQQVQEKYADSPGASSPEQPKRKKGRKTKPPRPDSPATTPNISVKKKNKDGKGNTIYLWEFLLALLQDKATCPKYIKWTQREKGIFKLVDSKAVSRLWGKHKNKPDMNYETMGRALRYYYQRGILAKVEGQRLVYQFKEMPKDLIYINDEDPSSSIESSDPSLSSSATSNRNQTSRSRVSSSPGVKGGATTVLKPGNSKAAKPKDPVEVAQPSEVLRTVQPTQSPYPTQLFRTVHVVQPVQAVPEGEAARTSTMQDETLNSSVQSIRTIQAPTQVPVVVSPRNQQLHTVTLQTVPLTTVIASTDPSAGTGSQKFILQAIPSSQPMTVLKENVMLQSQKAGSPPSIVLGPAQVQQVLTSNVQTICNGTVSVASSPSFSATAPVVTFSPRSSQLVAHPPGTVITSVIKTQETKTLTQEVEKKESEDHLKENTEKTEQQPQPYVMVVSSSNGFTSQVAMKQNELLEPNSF
Chain of ETV1 (P50549 whole entry): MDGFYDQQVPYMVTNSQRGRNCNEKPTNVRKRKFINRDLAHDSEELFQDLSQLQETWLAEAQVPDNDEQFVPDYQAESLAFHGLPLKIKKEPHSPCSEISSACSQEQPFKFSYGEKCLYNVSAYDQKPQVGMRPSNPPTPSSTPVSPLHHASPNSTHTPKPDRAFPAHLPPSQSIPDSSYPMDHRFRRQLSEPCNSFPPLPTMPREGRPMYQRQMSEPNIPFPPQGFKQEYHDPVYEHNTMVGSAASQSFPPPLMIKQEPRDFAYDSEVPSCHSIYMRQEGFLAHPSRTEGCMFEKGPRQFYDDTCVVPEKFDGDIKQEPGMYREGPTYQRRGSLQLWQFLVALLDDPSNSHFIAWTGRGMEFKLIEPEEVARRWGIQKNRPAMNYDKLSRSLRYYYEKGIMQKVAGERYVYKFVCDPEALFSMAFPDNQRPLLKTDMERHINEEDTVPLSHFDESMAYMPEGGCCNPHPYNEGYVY
Chain of CRX (O43186 whole entry): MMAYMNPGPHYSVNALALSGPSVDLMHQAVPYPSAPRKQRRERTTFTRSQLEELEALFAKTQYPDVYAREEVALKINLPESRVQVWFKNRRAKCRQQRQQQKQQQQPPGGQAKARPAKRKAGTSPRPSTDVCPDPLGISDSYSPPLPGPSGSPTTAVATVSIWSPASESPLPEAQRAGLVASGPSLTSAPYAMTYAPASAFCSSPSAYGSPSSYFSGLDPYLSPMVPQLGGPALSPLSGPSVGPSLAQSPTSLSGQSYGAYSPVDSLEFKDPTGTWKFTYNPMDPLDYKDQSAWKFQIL
Chain of HSF1 (Q00613 whole entry): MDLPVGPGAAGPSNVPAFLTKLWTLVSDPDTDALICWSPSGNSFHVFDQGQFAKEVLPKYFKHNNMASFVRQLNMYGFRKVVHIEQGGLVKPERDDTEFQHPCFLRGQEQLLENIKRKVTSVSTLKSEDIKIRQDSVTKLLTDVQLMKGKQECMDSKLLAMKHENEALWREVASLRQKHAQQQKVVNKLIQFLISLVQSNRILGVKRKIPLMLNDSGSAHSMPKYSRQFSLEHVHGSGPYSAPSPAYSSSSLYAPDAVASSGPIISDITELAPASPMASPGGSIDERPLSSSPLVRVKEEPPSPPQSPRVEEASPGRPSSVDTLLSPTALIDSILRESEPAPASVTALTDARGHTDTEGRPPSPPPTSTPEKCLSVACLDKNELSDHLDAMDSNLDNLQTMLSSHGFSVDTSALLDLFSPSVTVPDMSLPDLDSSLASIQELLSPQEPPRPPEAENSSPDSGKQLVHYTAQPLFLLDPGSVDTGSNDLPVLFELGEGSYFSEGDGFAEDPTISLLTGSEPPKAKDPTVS

In the case of GAACTT, the binding signal with FLI1 was 1.68 fold enrichment (6-mer frequency, TF over GST control); with ELK1, 1.65 fold enrichment (6-mer frequency, TF over GST control); with GABPA, 1.62 fold enrichment (6-mer frequency, TF over GST control); in the test with ERG, 1.58 fold enrichment (6-mer frequency, TF over GST control); with ELF1, 1.7 fold enrichment (6-mer frequency, TF over GST control); with EHF, 1.59 fold enrichment (6-mer frequency, TF over GST control). The binding signal with SPI1 is 1.74 fold enrichment (6-mer frequency, TF over GST control); with SPIB, 1.69 fold enrichment (6-mer frequency, TF over GST control); with ELK3 it was 1.7 fold enrichment (6-mer frequency, TF over GST control); with FEV, 1.72 fold enrichment (6-mer frequency, TF over GST control); with ETV5, 1.66 fold enrichment (6-mer frequency, TF over GST control); with HSF1, 2.03 fold enrichment (6-mer frequency, TF over GST control). Also, the binding signal with SPIC was 1.71 fold enrichment (6-mer frequency, TF over GST control); with ELF4, 1.52 fold enrichment (6-mer frequency, TF over GST control); in the test with ELK4 it was 1.48 fold enrichment (6-mer frequency, TF over GST control); in the test with ETV2, 1.44 fold enrichment (6-mer frequency, TF over GST control); in the test with ELF3, 1.5 fold enrichment (6-mer frequency, TF over GST control); with CRX, 1.32 fold enrichment (6-mer frequency, TF over GST control). Moreover, in the test with ETV1, the binding signal is 1.68 fold enrichment (6-mer frequency, TF over GST control).

Source of the values: paper PMC7862700, “An all-to-all approach to the identification of sequence-specific readers for epigenetic DNA modifications on cytosine”.
